T1: UNK ZnF1-3 (human, UniProt Q9C0B0 31-174)
T1 sequence: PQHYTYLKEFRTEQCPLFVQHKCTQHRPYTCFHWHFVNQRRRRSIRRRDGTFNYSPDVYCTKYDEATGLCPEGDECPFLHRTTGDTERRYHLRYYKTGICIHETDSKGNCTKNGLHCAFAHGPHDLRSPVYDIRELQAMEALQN

B1: chr13:90237973:90237974:+_ENSMUSG00000012422_ENSMUST00000161568|mus_hu|FALSE|FALSE (ssRNA)
RNA: GGGAGUUCUACAGUCCGACGAUCAAGCACAGGUACAUAUAAGCAGCAAGAUUACAGUCAAUAGACUCUGAAAAUUGAAAAUGGCAGACAUAGCGAGGCCGGCGAUGCCGCAGCCACAUCACCCUUCCGGGGCUCAGGCGGAAGCAACAGAGGAUUGAGCAUCA
B2: chr1:163112212:163112213:-_ENSG00000143248_ENST00000313961|hu_hu|hu_hu_hu_mus_False|1_58 (ssRNA)
RNA: GGGAGUUCUACAGUCCGACGAUCUUUUAUUAUCAGUAAGAGUGAGUUACAUACUAGGCAAAGUAUUGGAUACAAUAUUCUAAAGAUAAACACUAUUGGUCCAGAAUUUAAAACUUUAUGAGCGAAGUGCUGGCACAGGAUUUACAACAGAGGAUUGAGCAUCA
B3: chr7:7679991:7679992:-_ENSG00000106399_ENST00000396682|hu_hu|hu_hu_hu_mus_False|48_88 (ssRNA)
RNA: GGGAGUUCUACAGUCCGACGAUCUGGGAUGAAUCUUUUCCAGCUUCCCUACGAAGCACACGGGCCGGUCGAUAUACUGUGGUAACAUGCCGGCGUUGACGCGCGCUUUGGGGAGCUGCAUUAUGUCCUCCAUGAUUCUGCCGCCAACAGAGGAUUGAGCAUCA
B4: chr9:56909451:56909452:+_ENSMUSG00000032290_ENSMUST00000034832|mus_hu|motif|central (ssRNA)
RNA: GGGAGUUCUACAGUCCGACGAUCCAUAAGUGCACACACACACACACACAGAAUGACAGAAAGGACUGGAAUACACGCCCGGCUUAUAAACGUGCUUGGCACUCAGGACGAUCUCUAGAAUAUGUAACUUGGUCAAGCUCUCUGCAACAGAGGAUUGAGCAUCA
B5: 62695852_62700603_289_3pUTR_ENSMUSG00000042211_ENSMUST00000048688|mouse|control|control (ssRNA)
RNA: GGGAGUUCUACAGUCCGACGAUCAGCUUCCGAGAGAGGCAUUCCAUGCACAUGAUGUCCUGUAGUGGCAGGUACCUGAAGAUAUGACAGAGCACUUCAUGUGACAGCUGGUUCAUGUAGUCCUUCUCUUCAUCGGCUGUCAUUCAACAGAGGAUUGAGCAUCA
B6: chr7:151048522:151048523:+_ENSG00000013374_ENST00000566856|hu_mus|hu_hu_hu_mus_True|58_78 (ssRNA)
RNA: GGGAGUUCUACAGUCCGACGAUCCUGUUUCUUAUUUAUUACGAUCUUGAUGUAAUUUUCUUGAAGUCCGAAAGUUUCAGCUAUUUUACACCUCAGGUCUCUACCAGUGACAUGCAAGCGGGUCUCCAACAAGCUUUUCUUAUCCAACAGAGGAUUGAGCAUCA
B7: chr14:78183846:78183847:+_ENSG00000119705_ENST00000557342|hu_hu|hu_hu_hu_mus_False|18_108 (ssRNA)
RNA: GGGAGUUCUACAGUCCGACGAUCUCUGUCUCAAAAAUCUUCAUCAGAUGUUUGAGCUCCGUGCAAAGCCUUUGCUCUUUGAGCUUGAACGUGGAUCUAUGGGAGGGAAAGCACUGUAUUUUCCUGUAAUUUUUUUUUUAAAGACAACAGAGGAUUGAGCAUCA
B8: chr1:220276048:220276049:+_ENSG00000067704_ENST00000302637|hu_hu|hu_hu_hu_mus_True|78_108 (ssRNA)
RNA: GGGAGUUCUACAGUCCGACGAUCGCAAACAGCUUCAUUGGCGGGAAUUGUCCAAGGUUGUGUGGUCCAAACUAAAACGCUAACAGGGGAUGAGGCAUCUGUAAGAGACUCCAACUUCGGAGGAGGUCUCAGGAGGGGGAAUCUCAACAGAGGAUUGAGCAUCA
B9: 27242051_27281840_773_CDS_ENSMUSG00000009621_ENSMUST00000056176|mouse|control|control (ssRNA)
RNA: GGGAGUUCUACAGUCCGACGAUCCAGCUCACUGUUUCUUAGUCCAAAUUUGUCAUGGCAGACUUUGAGGAAGGUGCGAAUAUUCUUCAGACACAAGAACUGGGACAUCUGCGGCCGGAAGUUGAUGUCCUUAAGGUCGAUGGACAACAGAGGAUUGAGCAUCA
B10: chr20:43533646:43533647:+_ENSG00000166913_ENST00000353703|hu_mus|FALSE|FALSE (ssRNA)
RNA: GGGAGUUCUACAGUCCGACGAUCGAAAUUCAGCGCCAGGCCGAGGCGAAUCGGGUGUGUAGGCUGCAUUUCUUUCUUGCUGAUUUCAAAUGCUUCUUGGUAAGCCUGCUGGGAGUUGGACACCGUGGUUUGUUUAUUUUCUCCCAACAGAGGAUUGAGCAUCA
B11: chr1:171751117:171751118:+_ENSG00000010165_ENST00000361735|hu_hu|motif|central (ssRNA)
RNA: GGGAGUUCUACAGUCCGACGAUCCUUUUAGGUAAGAGGUUCAUGUUCCUACUGCCGAAGCUGCGUUUUCAAGACUCCCCGGUUCCCUGUGAGAUACCAUUUGAGGAGCUUGCCCACCACACGCAGGCUCCGGGACACUGCAGUCAACAGAGGAUUGAGCAUCA
B12: chr10:120833061:120833062:-_ENSG00000107581_ENST00000369144|perfect_dup|motif|central (ssRNA)
RNA: GGGAGUUCUACAGUCCGACGAUCUUGGGACUCUUCUUUAGCAGCUUCUGUUUUUUCCUCUGCUAAUUUCAAAUAUGCCCGGACAACAUCUUCUAAAGAUUUAAUGUUUACCUGUUGGCAUAUGUUCUUAUAUUGAUAUAACCCCAACAGAGGAUUGAGCAUCA
B13: 18861418_18861648_5666_CDS_ENSG00000157106_ENST00000446231|human|control|control (ssRNA)
RNA: GGGAGUUCUACAGUCCGACGAUCCAGCCUAGGGUCAUCCUCAUCUAAAGGAAUUUGACCAGCGUUGAGUUUAAGGAAAGUAAAGUAUGCACUGCAAGAGAGUUUGUACAGGCUGAAUAUUCUAUCUACAACUUUCCUCCACACCAACAGAGGAUUGAGCAUCA
B14: chr11:48615247:48615248:+_ENSMUSG00000020372_ENSMUST00000020640|perfect_dup|FALSE|FALSE (ssRNA)
RNA: GGGAGUUCUACAGUCCGACGAUCUCCAUCCCAGGAGCCUGAGAGGGCAAACUGGCCAUCUGAGGAGAUAACCACAUCACUAACAAAGUGGGAGUGACCCCGCAGAGCACGCUGUGGAAUUCCAUAGUUGGUCUCAUCCCUGGUCAACAGAGGAUUGAGCAUCA
B15: chr5:110835399:110835400:-_ENSG00000164211_ENST00000296632|hu_hu|motif|central (ssRNA)
RNA: GGGAGUUCUACAGUCCGACGAUCUGAGAGCCUGUCUCAAAAUUUAAAAAAAAAAAAGUGAAAAUGCCCUCUCUUAGAUAGCGGUUUACUUUAGGAAUAAAACCAAACAUUGUACUAGUGAACCAAAAACAUUUCAAAUUUUUCCAACAGAGGAUUGAGCAUCA
B16: chr1:39494564:39494565:+_ENSG00000168653_ENST00000372967|hu_hu|hu_hu_hu_mus_True|68_78 (ssRNA)
RNA: GGGAGUUCUACAGUCCGACGAUCAUGCAUUCGCCUCAUCGUUUUGUACCGAAGCAAACACUCUACGAAAUCAUCAUACUCUAUCUUGCACUCCUUUUUCGCCCGGGUCCCACCGAUCCCGUGUGCACACUCUAUCCACUCUUUCAACAGAGGAUUGAGCAUCA
B17: chr14:66974463:66974464:+_ENSMUSG00000022044_ENSMUST00000074523|mus_hu|mus_mus_mus_hu_False|18_58 (ssRNA)
RNA: GGGAGUUCUACAGUCCGACGAUCUUGUAGGACGACUUAUUCAGGGGAUCGGCCAGGAAGCAGGAGCAGAACAAGGACACUAGUGGGAGCUCCUUCAUCUUCUCUUUGUAGGCAGCAAGAGUCAUGUUUCUGGGAUCUGGUGGCCAACAGAGGAUUGAGCAUCA
B18: chr5:125866394:125866395:-_ENSMUSG00000008348_ENSMUST00000136312|mus_hu|FALSE|FALSE (ssRNA)
RNA: GGGAGUUCUACAGUCCGACGAUCACAACUUUAUUGAAAGGAAAGUGCAAUGAAAUUUGUUGAAACCUUAAAAGGGGAAACUUAGACACCCCCCCUCAAGCGCAGGACCAAGUGCAGAGUGGACUCUUUCUGGAUGUUGUAGUCCAACAGAGGAUUGAGCAUCA
B19: 44041996_44042116_73_3pUTR_ENSMUSG00000034342_ENSMUST00000037644|mouse|control|control (ssRNA)
RNA: GGGAGUUCUACAGUCCGACGAUCUCGGCCGCGAGCGAGGGAAUGGAGCCGGGCGAGAAGGAGGGGCCUCUCCGGCAACCACCGCCGGCGCUCGCAGCCCAGGGAGUGAGAGGGAGGCGCCCGCCCUGAGGCGCGCCCCUGCGCCAACAGAGGAUUGAGCAUCA
B20: chr19:16212804:16212805:+_ENSG00000167460_ENST00000300933|hu_mus|hu_hu_hu_mus_False|78_78 (ssRNA)
RNA: GGGAGUUCUACAGUCCGACGAUCAACAAUUCUGGAGUGAAGGAAAGAUGUAACAUGCAAUUAAUUAAAAGCUCAGUCAGAAGGCACAUGGGCAACAAUGAUCACCCCAGCAUUCUCGCUUGGAAUGCUUAAAGACAAUCUGUUCAACAGAGGAUUGAGCAUCA
B21: chr14:54894545:54894546:-_ENSG00000100528_ENST00000216416|hu_mus|FALSE|FALSE (ssRNA)
RNA: GGGAGUUCUACAGUCCGACGAUCCUUCAUUGGUGGCGUUUUGCAUGCACUUAACUGGACCGAUUCUUCUGUGUUGUUCUAAGAGCUCACCAGAACAUAGAUCAUGCCGUAUAGGUAGUAAAAAAACGCUAGAAGGUAAAAAGCCAACAGAGGAUUGAGCAUCA
B22: chr12:96259795:96259796:+_ENSG00000139343_ENST00000266735|hu_mus|motif|central (ssRNA)
RNA: GGGAGUUCUACAGUCCGACGAUCGAGGACAUUAUUACACCUUAUUAGAACUUCGCCCAGAUGUCCAGACAGCGCCCCAUCGGUGUACUCUUCUGUAUUUGCAAGCUGCAUGUUCAUGUAGCCAUCCACGGAGACCAGGUAGCCCAACAGAGGAUUGAGCAUCA

Whole data set: some 24,000 sequences, median “enrichment r” near 0.99, cut for the highest 2% near 3.7. Not all results are given here.

This assay addresses T1, UNK ZnF1-3. Put plainly: nsRBNS (natural sequence RNA bind-n-seq); RBNS binding buffer (assumed for nsRBNS): 25 mM Tris pH 7.5, 150 mM KCl, 3 mM MgCl2, 0.01% Triton X-100, 500 ug/ml BSA, 20 U/ml SUPERase-In, 4 C; UNK is unkempt and MSI1 is Musashi-1; names of the RNAs are library labels; protein concentration not given here; high values mean tight binding.
Turning to B1, the binding signal amounted to 1.37 enrichment R. With B2 the figure was 1.29 enrichment R. With B3 the figure was 0.421 enrichment R; with B4, 1.4 enrichment R. Molecule B5 yielded a binding signal of 1.2 enrichment R. With B6 the figure was 0.64 enrichment R. The same measure for B7: 1.24 enrichment R; for B8: 1.64 enrichment R; for B9: 1.21 enrichment R. B10: the binding signal came to 0.604 enrichment R. Take B11: the binding signal is 0.55 enrichment R.

B12 registered a binding signal of 0.789 enrichment R. The same measure for B13: 1.36 enrichment R; for B14: 1.14 enrichment R. The same measure for B15: 1.93 enrichment R; for B16: 0.667 enrichment R; for B17: 2.28 enrichment R. With B18 the figure was 1.57 enrichment R. B19 yielded a binding signal of 0.497 enrichment R. The same measure for B20: 1.31 enrichment R; for B21: 1.42 enrichment R. With B22 the figure was 0.83 enrichment R.

Source of the values: PMC12136788.
